Screening results (PubChem BioAssay)
MBNL1-CUG inh – inhibitors of human MBNL1 binding to CUG repeat RNA; TR-FRET MBNL1-His/biotin-(CUG)12 binding, 665/545 ratio; Potency, µM (titrated, usually from 57.5 µM), for the others: at the highest dose activity change, negative = inhibition, hits mostly inhibitors; 280,000 compounds, 0.036% hits; AID 2675; active means well fitted inhibition curve with a large enough effect in the signal ratio, with a control signal flat, not every such curve was filed as active; inconclusive means small, poorly fitted or top-dose-only effect, or effect the other way, or a change in a side signal; inactive means no such curve, though single readings can be large or run the other way; the % refers to the signal ratio; further: potency means the concentration at half of the fitted maximal effect; on the % scale 0 is the no-effect control and ±100 the full control effect
Target sequence (Q9NR56 whole entry, looked up): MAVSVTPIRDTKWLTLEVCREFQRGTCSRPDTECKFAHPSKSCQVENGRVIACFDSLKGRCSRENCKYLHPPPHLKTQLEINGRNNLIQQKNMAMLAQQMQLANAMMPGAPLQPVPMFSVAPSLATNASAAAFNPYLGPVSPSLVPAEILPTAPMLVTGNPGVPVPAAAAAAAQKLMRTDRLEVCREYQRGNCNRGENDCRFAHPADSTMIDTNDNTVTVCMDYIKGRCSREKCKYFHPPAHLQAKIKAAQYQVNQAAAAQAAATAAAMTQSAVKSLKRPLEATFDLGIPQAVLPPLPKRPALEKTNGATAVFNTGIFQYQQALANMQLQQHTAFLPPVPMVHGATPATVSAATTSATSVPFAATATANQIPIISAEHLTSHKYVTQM
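TR-FRET between His-tagged MBNL1 and biotin-(CUG)12 RNA, detected with Tb anti-His antibody (0.055 ng/ul) and streptavidin-XL665 (5 nM), 60 min at room temperature. Compounds titrated 92 nM to 58 uM; 665/545 nm ratio normalized to buffer and complex controls.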
CBFb RUNX1 block – blocks binding between human CBF-beta and RUNX1; Potency, µM (top dose mostly 59.8 µM), inactives show at the top dose activity, negative = inhibition, usual class: inhibitors; AlphaScreen CBFb-His/RUNX1-biotin binding, biochemical; Q01196+Q13951; AID 1477; 230,000 tested, under 10 active; further: % of control where 0% means no effect
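Bead-based AlphaScreen assay; binding partners His-tagged CBF-beta and biotinylated RUNX1 at 30 nM each. Compound exposure 15 min after a 20-min protein preincubation; bead step 90 min; all steps at room temperature.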
VDR inhibitor – blocks the human vitamin D receptor; P11473; VDR-SRC2-3 peptide fluorescence polarization, 2 h; Potency, µM, inactives show max response, negative = inhibition, usual class: inhibitors; 400,000 compounds, 0.93% hits; further: potency means the concentration at half of the fitted maximal effect; on the % scale 0 is the no-effect control and ±100 the full control effect
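Measured by FP: displacement of SRC2-3 coactivator peptide from VDR by library compounds, following a two-hour ambient incubation.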
hERG WT inh – KCNH2 (human, wildtype) channel inhibition; activity change, % at 1.84 µM; Q12809; U2OS, BacMam KCNH2, thallium flux FluxOr; hits give low values; 340,000 compounds, 0.37% hits;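 active means maximum activity change below -70%; inconclusive means maximum activity change between -70% and -50%; inactive means maximum activity change above -50%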; further: on the % scale 0 is the no-effect control and ±100 the full control effect
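U2OS cells transduced with wild-type KCNH2 virus are loaded with FluxOr dye for 45 min, and thallium flux is measured in kinetic reads before and after stimulation buffer. Rate constants are normalized to DMSO controls.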
KCNH2 3.1 inh – KCNH2 3.1 (human) potassium channel inhibition | activity change, % (tested at about 1.8 µM) | U2OS KCNH2 3.1, thallium flux FluxOr; hits give low values | 340,000 compounds, 0.95% hits;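 active means maximum activity change below -70%; inconclusive means maximum activity change from -70% to -50%; inactive means maximum activity change above -50%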;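 further: thallium influx rate constant from kinetic fluorescence after stimulation buffer; on the % scale 0 is the no-effect control and ±100 the full control effect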
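Virally transduced U2OS (3.1 isoform, 4 h infection in dark at RT) → overnight 37 C → FluxOr + Red40 in HBSS/HEPES, 45 min → stimulation buffer, 2 min kinetic read → rate constant vs DMSO controls.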
PLK1 PBD inh – blocks phosphopeptide binding to human PLK1 polo-box domain. P53350. Plk1 PBD binding of FITC phosphopeptide, fluorescence polarization. Potency, µM, for the others: max response, negative = inhibition, usual class: inhibitors. 360,000 compounds, 2.8% hits. AID 720504; further: potency means the concentration at half of the fitted maximal effect; series mostly up to about 57 µM; on the % scale 0 is the no-effect control and ±100 the full control effect; nearly all actives have a fitted effect of over 65% in size
Starred values were filed as active, the others as inactive; [ ] = remark or other dose. The list is not random: actives were taken first. Their share in the collection is about 3.8%. Unless noted, the call rests on the fitted dose curve; in most records, active means well fitted curve in the direction sought with a large enough effect; inconclusive means small, poorly fitted or top-dose-only effect, or another doubt; inactive means no such curve, though single readings can be large; an effect the other way counts as inactive or inconclusive.

`COc1cc(CN2CCCC(CO)(Cc3cccc(Cl)c3)C2)cc2c1OCO2` (centres undefined) gave MBNL1-CUG inh -6%, CBFb RUNX1 block 0%, VDR inhibitor inconclusive, hERG WT inh 30, KCNH2 3.1 inh -16 and PLK1 PBD inh 21µM*.
`O=C(N/N=C/c1ccco1)c1ccc(NC(=O)c2ccc(Cl)cc2)cc1` gave MBNL1-CUG inh -3%, VDR inhibitor 5%, hERG WT inh 1, KCNH2 3.1 inh -18 and PLK1 PBD inh -25%.
For N#CC1(Cc2ccc([N+](=O)[O-])cc2)c2ccccc2C=CN1C(=O)c1ccccc1 (centres undefined) the results were MBNL1-CUG inh 1%, CBFb RUNX1 block -2%, VDR inhibitor -8%, hERG WT inh 3, KCNH2 3.1 inh -88* and PLK1 PBD inh -5%.
For CCOC(=O)Cn1c(=O)oc2cc(S(=O)(=O)Nc3cc(OC)cc(OC)c3)ccc21 the results were VDR inhibitor -1%.
For CCOC(=O)c1cc(C)[nH]c(=S)c1C#N the results were MBNL1-CUG inh 21%, CBFb RUNX1 block -3%, VDR inhibitor -3%, hERG WT inh 6, KCNH2 3.1 inh 11 and PLK1 PBD inh 27µM*.
Screening Cc1ccc(N(C(=O)c2csnn2)C(C(=O)NC(C)(C)C)c2cccs2)cc1 (centres undefined) returned MBNL1-CUG inh -21%, CBFb RUNX1 block 6%, VDR inhibitor 5%, hERG WT inh -21, KCNH2 3.1 inh -1 and PLK1 PBD inh 0%.
For O=C(Cn1cc(SCc2ccc(C(F)(F)F)cc2)c2ccccc21)N1CCCCC1 the results were VDR inhibitor 3%.
Screening Cc1cc(N2CCN(c3nc(-c4ccc([N+](=O)[O-])cc4)cs3)CC2)c2ccccc2n1 returned MBNL1-CUG inh 14%, CBFb RUNX1 block -2%, VDR inhibitor -8%, hERG WT inh -122*, KCNH2 3.1 inh -124* and PLK1 PBD inh -14%.
For CCc1ccc(Nc2n[n+](C)c(-c3ccc(C(=O)O)cc3)s2)cc1 the results were MBNL1-CUG inh 2% and CBFb RUNX1 block 7%.
COc1ccc(-c2nc3ccccc3nc2-c2ccccc2)cc1 was read as MBNL1-CUG inh 25%, CBFb RUNX1 block inconclusive, VDR inhibitor inconclusive, hERG WT inh 4, KCNH2 3.1 inh -2 and PLK1 PBD inh 21µM*.
CCOC(=O)C1CCN(Cc2cc(=O)oc3cc(C)c(Cl)cc23)CC1 was read as MBNL1-CUG inh -4%, VDR inhibitor inconclusive, hERG WT inh 12, KCNH2 3.1 inh -2 and PLK1 PBD inh 27µM*.
Screening CCn1c(Cl)c(C=O)s/c1=N\S(=O)(=O)c1ccccc1 returned MBNL1-CUG inh inconclusive, CBFb RUNX1 block -5%, VDR inhibitor 3.2µM*, hERG WT inh 0, KCNH2 3.1 inh 24 and PLK1 PBD inh 12µM*.
`COc1ccc(CN2CCCN(S(=O)(=O)c3ccc(Br)cc3)CC2)cc1` gave MBNL1-CUG inh -14%, VDR inhibitor -23%, hERG WT inh -126*, KCNH2 3.1 inh -102* and PLK1 PBD inh 27µM*.
Screening CC(C)[C@H](N)c1nnc2n1N=C(c1ccc(Cl)cc1)CS2 returned MBNL1-CUG inh -2%, VDR inhibitor 13%, hERG WT inh -5, KCNH2 3.1 inh -4 and PLK1 PBD inh 4%.
CC(C(=O)Nc1ccc2c(c1)OCO2)c1ccc([N+](=O)[O-])cc1 (centres undefined) was read as MBNL1-CUG inh inconclusive, CBFb RUNX1 block 5%, VDR inhibitor 5%, hERG WT inh 0, KCNH2 3.1 inh 4 and PLK1 PBD inh -11%.
`O=C(CSc1n[nH]c(-c2ccncc2)n1)c1ccccc1` gave MBNL1-CUG inh -7%, CBFb RUNX1 block 6%, VDR inhibitor -5%, hERG WT inh 12, KCNH2 3.1 inh 11 and PLK1 PBD inh -8%.
`CN(C)S(=O)(=O)c1cccc(NC(=S)Nc2cccc3cnccc23)c1` gave CBFb RUNX1 block inconclusive, VDR inhibitor inconclusive, hERG WT inh -7, KCNH2 3.1 inh 9 and PLK1 PBD inh 17µM*.
Screening COc1ccccc1-c1cc(Nc2ccc(F)cc2)ncn1 returned VDR inhibitor -3%.
